For eight molecules, Potency results are on record in PubChem BioAssay (Tox21).

A short description of test [1]: Nuclear factor erythroid 2-related factor 2/antioxidant responsive element (Nrf2/ARE) small molecule agonists: qHTS cell viability counter screen in human keratinocytes (AID 1919968; active means well fitted curve in the direction sought with a large enough effect in the repeat runs; an effect the other way counts as inactive or inconclusive; further: nearly all actives have a fitted effect of over 55% in size; further: potency means the concentration at half of the fitted maximal effect). Put shortly:
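CellTiter-Fluor fluorescence, read 1 h after reagent, gave viability in the same wells as the ARE-luciferase assay. KeratinoSens cells (1,500/well) had 23 h compound exposure at 37 C/5% CO2 following 5 h plating.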
A general note: qHTS replaces the single test concentration by a dilution series.

A short description of test [2]: Nuclear factor erythroid 2-related factor 2/antioxidant responsive element (Nrf2/ARE) small molecule agonists: luciferase reporter gene qHTS assay in human keratinocytes (AID 1919969; further: nearly all actives have a fitted effect of over 35% in size; further: potency means the concentration at half of the fitted maximal effect). (Reporter assays use an easily measured gene product as a stand-in for the process of interest.)
Test [3] concerns the target Gonadotropin-releasing hormone receptor (Homo sapiens) (UniProt P30968). Kind of test: Human gonadotropin-releasing hormone receptor (GnRHR) small molecule agonists, calcium flux assay in GnRHR-HEK293 cells (AID 1920063). Further: nearly all actives have a fitted effect of over 35% in size. The method, boiled down:
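Agonist mode: compounds at 15 concentrations, in triplicate, went onto calcium dye-loaded GnRHR-HEK293 cells. Intracellular calcium was then followed as 480/540 nm fluorescence at 1 s intervals over 3 min.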
Background: Calcium assays in cells follow changes in intracellular calcium, usually with a dye or a luminescent sensor.

Test [4] has as its target KiSS-1 receptor (Homo sapiens) (UniProt Q969F8). Kind of test: Human kisspeptin (KISS1R) small molecule agonists, calcium flux assay in KISS1R-HEK293 cells (AID 1920064; active means well fitted curve in the direction sought with a large enough effect in the repeat runs; an effect the other way counts as inactive or inconclusive). The method, boiled down: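 Agonist mode: intracellular calcium rise tracked at 1 s intervals over 3 min (480/540 nm) immediately after compound addition to dye-loaded KISS1R-HEK293 stable cells. Each compound tested at 15 concentrations in triplicate.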

A short description of test [5]: G protein-coupled receptor (GPCR) small molecule agonists, calcium flux assay: HEK293 wild type cell line counter screen (AID 1920065). Put shortly:
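Calcium flux counter screen: compound added in agonist mode at 15 concentrations in triplicate to dye-loaded parental HEK293 cells. Fluorescence (480/540) read kinetically for 3 min; ATP served as positive control.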

Test [6] in a line: p53 small molecule agonists, cell-based qHTS assay with human liver microsomes: qHTS cell viability counter screen (AID 1963579). Further: nearly all actives have a fitted effect of over 45% in size. The method, boiled down: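 Viability of p53RE-bla cells is measured as CellTiter-Glo luminescence following a 16 h, 37 C incubation with compound, liver microsomes from human donors and NADPH.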
A short description of test [7]: p53 small molecule agonists, cell-based qHTS assay with rat liver microsomes: qHTS cell viability counter screen (AID 1963580). Further: nearly all actives have a fitted effect of over 45% in size. Put shortly:
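Counter screen for cytotoxicity under metabolic activation: rat liver microsomes and NADPH, 0.5 mg/mL final each, added with compounds to p53RE-bla HCT-116 cells; 16 h at 37 C, then ATP luminescence read.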

The nature of test [8]: p53 small molecule agonists, cell-based qHTS assay: qHTS cell viability counter screen (AID 1963581). Further: nearly all actives have a fitted effect of over 45% in size. Put shortly: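 Counter screen read by CellTiter-Glo luminescence (ATP content, 30 min at room temperature), run in the same wells as the beta-lactamase reporter read. HCT-116 p53RE-bla cells saw compounds for 16 h at 37 C.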
Test [9] in a line: p53 small molecule agonists, cell-based qHTS assay (AID 1963582; active means well fitted activation curve with a large enough effect in the signal ratio in the repeat runs, not every such curve was filed as active; the % refers to the signal ratio). The method, boiled down:
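Read-out is beta-lactamase FRET fluorescence after 2 h at room temperature with LiveBLAzer B/G substrate. p53 response element-bla cells were treated 16 h at 37 C with compounds in DMSO, added 5 h after seeding.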

In test [10] the target is 5-hydroxytryptamine receptor 2A (Homo sapiens) (UniProt P28223). As to the kind of experiment: 5-hydroxytryptamine receptor 2A (HTR2A) small molecule agonists, cell-based qHTS assay (AID 1963587). Further: nearly all actives have a fitted effect of over 30% in size. Put shortly:
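HTR2A-CHO cells, plated 18 h at 37 C/5% CO2, dye-loaded 1 h at 37 C; compounds in DMSO added by pin tool (agonist mode). Intracellular calcium flux read as kinetic fluorescence on FDSS over 2 min at 1 s intervals.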

Test [11] concerns the target Muscarinic acetylcholine receptor M1 (Homo sapiens) (UniProt P11229). As to the kind of experiment: Cholinergic receptor muscarinic 1 (CHRM1) small molecule agonists, cell-based qHTS assay (AID 1963589). Further: nearly all actives have a fitted effect of over 35% in size. Put shortly: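 Agonist-mode calcium-flux screen: compounds at 15 concentrations, three independent runs, were pin-transferred onto dye-loaded human CHRM1-CHO cells. Fluorescence was then recorded kinetically every second over minutes.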

The target in test [12] is Beta-2 adrenergic receptor (Homo sapiens) (UniProt P07550). As to the kind of experiment: Adrenergic beta2 receptor (ADRB2) small molecule antagonists, cell-based qHTS assay (AID 1963592). Further: series mostly up to about 92 µM; nearly all actives have a fitted effect of over 50% in size. Put shortly: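 Assay format: CHO-ADRB2 cells, 18-20hr seeding at 37C/5% CO2, then compound plus 1nM isoproterenol agonist mix for 0.5hr RT. Homogeneous time-resolved fluorescence cAMP detection after 1hr, expressed as 665/615 nm ratio.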
Sequence of Beta-2 adrenergic receptor (Homo sapiens) (P07550 whole entry, looked up): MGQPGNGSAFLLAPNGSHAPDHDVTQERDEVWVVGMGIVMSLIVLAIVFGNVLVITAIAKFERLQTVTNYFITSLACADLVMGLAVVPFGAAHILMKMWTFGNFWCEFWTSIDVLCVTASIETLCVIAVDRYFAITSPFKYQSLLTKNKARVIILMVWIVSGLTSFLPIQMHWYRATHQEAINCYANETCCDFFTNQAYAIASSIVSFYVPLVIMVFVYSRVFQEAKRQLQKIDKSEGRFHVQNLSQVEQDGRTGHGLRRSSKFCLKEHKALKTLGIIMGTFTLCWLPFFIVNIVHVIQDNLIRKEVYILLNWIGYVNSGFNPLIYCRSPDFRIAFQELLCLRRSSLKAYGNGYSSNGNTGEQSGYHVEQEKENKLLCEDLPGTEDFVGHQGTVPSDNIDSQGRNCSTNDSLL

Test [13] has as its target D(2) dopamine receptor (Homo sapiens) (UniProt P14416). Kind of test: Dopamine D2 receptor (DRD2) small molecule agonists, cell-based qHTS assay (AID 1963594). Further: nearly all actives have a fitted effect of over 35% in size. Put shortly:
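HEK293 cells stably expressing DRD2 were cultured 24 h at 37 C, then given Ro20-1724 (0.1 mM final) and compounds for 10 min at room temperature. NKH477 (200nM) was then added for 30 min. cAMP was read by HTRF.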

The target is the same in test [14]. As to the kind of experiment: Dopamine D2 receptor (DRD2) small molecule antagonists, cell-based qHTS assay (AID 1963595; active means well fitted inhibition curve with a large enough effect in the signal ratio in the repeat runs, with a control signal flat; the % refers to the signal ratio; further: potency means the concentration at half of the fitted maximal effect). Put shortly:
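Readout: HTRF cAMP, cAMP-d2 competing with cellular cAMP for anti-cAMP cryptate, read after 1 h. Cells: DRD2-HEK293. Conditions: 0.1 mM Ro20-1724, 12 nM quinpirole, 200 nM NKH477, 30 min RT.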

Test [15] deals with 5-hydroxytryptamine receptor 2A (Homo sapiens) (UniProt P28223). As to the kind of experiment: 5-hydroxytryptamine receptor 2A (HTR2A) small molecule antagonists, cell-based qHTS assay (AID 1963586). Further: nearly all actives have a fitted effect of over 45% in size. Further: potency means the concentration at half of the fitted maximal effect. Put shortly:
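CHO cells stably expressing human HTR2A were plated for 18 h at 37 C, then loaded with calcium dye for 1 h. Compounds were preincubated 5 min at room temperature before DOI (4 nM solution) was added. Kinetic fluorescence was read for 3 min.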

Test [16] deals with Muscarinic acetylcholine receptor M1 (Homo sapiens) (UniProt P11229). As to the kind of experiment: Cholinergic receptor muscarinic 1 (CHRM1) small molecule antagonists, cell-based qHTS assay (AID 1963588). Further: nearly all actives have a fitted effect of over 40% in size. Further: potency means the concentration at half of the fitted maximal effect. Put shortly:
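Compounds were tested at 15 concentrations in three independent runs. Dye-loaded CHRM1-CHO cells were exposed 5 min at room temperature before stimulation by acetylcholine added at 50nM. Intracellular calcium was read kinetically on FDSS for 3 min.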

Test [17] can be described thus: cAMP Responsive Elements (CRE) small molecule agonists, cell-based qHTS assay (AID 1963590). Put shortly:
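Agonist mode: compound added to CRE-bla HEK 293T cells (2,000/well, 18 h after plating) for 3 h at 37 C/5% CO2. Reporter activity detected via FRET beta-lactamase substrate, 2 h room-temperature loading.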

Test [18] in a line: cAMP Responsive Elements (CRE) small molecule antagonists, cell-based qHTS assay (AID 1963591; active means well fitted inhibition curve with a large enough effect in the signal ratio in the repeat runs, not every such curve was filed as active; the % refers to the signal ratio). The method, boiled down:
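Antagonist mode: compounds are added alongside the adenylyl cyclase activator NKH477 (0.25 uM final) to CRE-bla HEK293T cells for 3 h. LiveBLAzer FRET substrate, 2 h at room temperature, reports bla expression.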

The target in test [19] is Beta-2 adrenergic receptor (Homo sapiens) (UniProt P07550). Kind of test: Adrenergic beta2 receptor (ADRB2) small molecule agonists, cell-based qHTS assay (AID 1963593).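 Further: CHO cells stably overexpressing human ADRB2.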 The method, boiled down:
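CHO cells stably over-expressing ADRB2 were plated overnight at 37C, then dosed with compounds plus a stimulation mix containing 100uM IBMX and 25uM Ro-20-1724 for 0.5hr at room temperature. cAMP was measured by HTRF competition, 1hr.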

The nature of test [20]: p53 small molecule agonists, cell-based qHTS assay with rat liver microsomes (AID 1963578). The method, boiled down: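 Quantitative HTS of the Tox21 10K library: p53RE-bla cells, rat liver microsomes plus NADPH at 0.5 mg/mL final each, 16 h at 37 C, beta-lactamase fluorescence detection.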

A number with no mark means an inactive call. Results filed as inconclusive are left out. Calls of active or inactive are those of the source. Unless noted, the call rests on the fitted dose curve.

Sequence of Gonadotropin-releasing hormone receptor (Homo sapiens) (P30968 whole entry, looked up): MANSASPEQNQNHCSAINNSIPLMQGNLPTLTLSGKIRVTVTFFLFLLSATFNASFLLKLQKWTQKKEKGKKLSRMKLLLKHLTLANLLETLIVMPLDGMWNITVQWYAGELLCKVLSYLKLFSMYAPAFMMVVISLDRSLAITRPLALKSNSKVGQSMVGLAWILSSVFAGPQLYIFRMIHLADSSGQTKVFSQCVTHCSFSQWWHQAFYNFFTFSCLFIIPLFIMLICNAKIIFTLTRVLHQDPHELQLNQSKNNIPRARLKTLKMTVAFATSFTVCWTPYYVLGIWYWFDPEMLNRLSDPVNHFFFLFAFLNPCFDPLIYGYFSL
Sequence of 5-hydroxytryptamine receptor 2A (Homo sapiens) (P28223 whole entry, looked up): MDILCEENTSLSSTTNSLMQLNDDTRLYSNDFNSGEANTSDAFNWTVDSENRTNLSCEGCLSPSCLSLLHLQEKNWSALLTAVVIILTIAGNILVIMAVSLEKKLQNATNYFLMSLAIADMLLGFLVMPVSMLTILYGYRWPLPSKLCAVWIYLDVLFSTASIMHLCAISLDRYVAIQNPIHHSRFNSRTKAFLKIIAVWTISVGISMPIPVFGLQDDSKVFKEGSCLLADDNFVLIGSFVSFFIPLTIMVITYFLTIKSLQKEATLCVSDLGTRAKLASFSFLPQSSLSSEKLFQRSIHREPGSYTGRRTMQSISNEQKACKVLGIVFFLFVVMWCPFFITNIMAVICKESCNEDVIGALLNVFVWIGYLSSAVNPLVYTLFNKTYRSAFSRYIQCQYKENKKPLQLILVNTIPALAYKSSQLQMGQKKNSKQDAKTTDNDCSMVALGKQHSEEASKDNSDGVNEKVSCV
Sequence of KiSS-1 receptor (Homo sapiens) (Q969F8 whole entry, looked up): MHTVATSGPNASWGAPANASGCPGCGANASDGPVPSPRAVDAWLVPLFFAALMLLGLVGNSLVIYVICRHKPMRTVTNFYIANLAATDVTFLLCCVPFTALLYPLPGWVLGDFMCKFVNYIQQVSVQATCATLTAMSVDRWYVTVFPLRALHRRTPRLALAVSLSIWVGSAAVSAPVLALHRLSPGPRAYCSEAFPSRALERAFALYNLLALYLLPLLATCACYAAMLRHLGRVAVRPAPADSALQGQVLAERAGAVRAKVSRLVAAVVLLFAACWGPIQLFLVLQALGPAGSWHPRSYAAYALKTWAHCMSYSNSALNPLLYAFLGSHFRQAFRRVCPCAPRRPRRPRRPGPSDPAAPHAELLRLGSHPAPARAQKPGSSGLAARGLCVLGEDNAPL
Sequence of D(2) dopamine receptor (Homo sapiens) (P14416 whole entry, looked up): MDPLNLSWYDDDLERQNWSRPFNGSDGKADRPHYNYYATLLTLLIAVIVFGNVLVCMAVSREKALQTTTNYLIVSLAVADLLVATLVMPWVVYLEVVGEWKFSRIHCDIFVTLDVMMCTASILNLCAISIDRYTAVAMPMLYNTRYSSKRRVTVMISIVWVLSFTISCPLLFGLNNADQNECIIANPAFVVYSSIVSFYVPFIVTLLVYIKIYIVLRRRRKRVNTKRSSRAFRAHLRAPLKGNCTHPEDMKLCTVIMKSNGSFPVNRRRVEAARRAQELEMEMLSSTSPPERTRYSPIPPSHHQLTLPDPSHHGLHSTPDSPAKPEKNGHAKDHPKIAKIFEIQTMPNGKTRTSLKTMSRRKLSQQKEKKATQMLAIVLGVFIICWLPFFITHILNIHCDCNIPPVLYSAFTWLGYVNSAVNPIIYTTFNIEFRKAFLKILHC
Sequence of Muscarinic acetylcholine receptor M1 (Homo sapiens) (P11229 whole entry, looked up): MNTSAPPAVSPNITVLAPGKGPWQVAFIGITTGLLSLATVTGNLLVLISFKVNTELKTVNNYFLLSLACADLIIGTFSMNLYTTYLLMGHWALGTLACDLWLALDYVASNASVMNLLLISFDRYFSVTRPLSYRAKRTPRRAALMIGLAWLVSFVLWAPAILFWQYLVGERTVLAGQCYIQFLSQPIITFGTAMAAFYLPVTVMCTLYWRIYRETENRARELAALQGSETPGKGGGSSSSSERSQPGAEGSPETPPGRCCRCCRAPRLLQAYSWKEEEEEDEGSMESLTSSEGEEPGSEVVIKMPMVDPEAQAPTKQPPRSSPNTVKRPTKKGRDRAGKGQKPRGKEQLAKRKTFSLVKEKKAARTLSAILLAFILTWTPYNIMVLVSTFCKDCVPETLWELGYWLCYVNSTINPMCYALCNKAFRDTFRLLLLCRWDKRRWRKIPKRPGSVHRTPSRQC

As to `O=C1c2ccccc2Cc2ccccc21`, the Potency result in test [1], in [3], in test [4], in test [5], in test [6] and in test [7] was “inactive” each time. The Potency entry in test [8], in test [9], in [10], in test [11], in [12] and in test [13] was “inactive” each time. In addition, in test [14], the Potency result was “inactive”. Also, the Potency in [2] is 61.6 µM (active).

For the molecule `CC1=CC=C(C(C)C)CC1`, the Potency entry in [1], in [2], in test [3], in test [4], in [5] and in test [6] was “inactive” in each case. The Potency entry in test [7], in test [8], in test [9], in test [15], in test [10] and in test [16] was “inactive” throughout. In addition, the Potency entry in [11], in test [17], in [18], in test [12], in test [19] and in test [13] was “inactive” each time. In addition, the Potency result in test [14] was “inactive”.

For `CCCCCCCCCCCCOC(C)=O`, the Potency entry in [1], in test [2], in [3], in test [4], in [5] and in test [6] was “inactive” throughout. Moreover, the Potency entry in test [7], in [8], in [10], in [16], in test [11] and in test [17] was “inactive” throughout. Besides, the Potency result in [18], in [12], in test [19] and in test [13] was “inactive” in each case. In addition, the Potency in test [15] was 2.11 µM (active).

On to `CC(=O)/C=C/C=C1/C2CCC(C2)C1(C)C` (configuration not stated), for which the Potency result in test [1], in test [2], in [3], in test [4], in test [5] and in [6] was “inactive” in each case. Also, the Potency result in [7], in test [8], in [9], in test [15], in test [10] and in test [16] was “inactive” in each case. For the same molecule, the Potency result in test [11], in test [17], in test [18], in test [12], in test [19] and in [13] was “inactive” throughout. Moreover, the Potency entry in test [14] is “inactive”.

For the molecule `Cc1nc2sccn2c(=O)c1CCN1CCC(=C(c2ccc(F)cc2)c2ccc(F)cc2)CC1`, the Potency in test [1] was 26.6 µM (active); in test [16], 2.59 µM (active); in test [14], 26.6 µM (active). Moreover, the Potency entry in [2], in [3], in [4], in test [5], in test [20] and in test [7] was “inactive” throughout. The Potency entry in test [8], in test [10], in test [11], in [12] and in test [13] was “inactive” throughout.

As to `CC(=O)/C(C)=C/C1C(C)=CCCC1(C)C` (configuration not stated), the Potency result in [1], in [2], in test [3], in test [4], in test [5] and in test [20] was “inactive” each time. The Potency entry in [7], in [8], in test [9], in test [10], in test [16] and in test [11] was “inactive” in each case. Besides, the Potency result in test [17], in test [12], in test [13] and in test [14] was “inactive” in each case.

As for `CC(=O)OC(C)OC(=O)C(C)c1ccc(-c2ccccc2)c(F)c1` (configuration not stated), the Potency result in [1], in test [2], in test [3], in [4], in test [5] and in test [20] was “inactive” each time. Besides, the Potency entry in test [7], in test [8], in test [15], in test [10], in test [16] and in test [11] was “inactive” each time. Besides, the Potency entry in test [12], in test [19], in test [13] and in test [14] was “inactive” throughout.

Regarding `Nc1ncn([C@H]2C[C@H](O)[C@@H](CO)O2)c(=O)n1`, the Potency entry in test [1], in test [2], in test [3], in test [4], in test [5] and in test [6] was “inactive” each time. Moreover, the Potency result in test [7], in [8], in [15], in [10], in test [16] and in [11] was “inactive” in each case. Besides, the Potency result in test [17], in [18], in test [12], in test [19] and in test [13] was “inactive” throughout.
